Source: PubChem (National Center for Advancing Translational Sciences (NCATS))
An excerpt weighted towards active compounds, which were near 4.6% of everything screened.
VACV Venus inh – inhibitors of vaccinia virus (Venus reporter); Vaccinia virus Venus reporter expression, fluorescence; Potency, µM (series often up to 36.5 µM), for inactives: at the top dose activity change, negative = inhibition, usual class: inhibitors; 330,000 tested, 0.46% active; calls by dose curve; tested in A549 cells; further: nearly all actives have a fitted effect of over 30% in size
LASV entry inh – inhibitors of Lassa virus binding or cell entry | Lassa virus pseudotype entry inhibition, cell reporter | Potency, µM (top dose mostly 37.9 µM), without a hit: at the top dose activity change, negative = inhibition, hits mostly inhibitors | 300,000 tested, 1.2% active | AID 540256; calls by dose curve; tested in HEK293 cells; further: nearly all actives have a fitted effect of over 50% in size
HCV inh – inhibitors of hepatitis C virus infection | Potency, µM (series often up to 41.8 µM), without a hit: at the top dose activity change, negative = inhibition, hits mostly inhibitors | Huh7.5.1 HCVcc-Cre infection, luciferase reporter, 44 h | 340,000 tested, 3.4% active; active means well fitted inhibition curve with a large enough effect; inconclusive means small, poorly fitted or top-dose-only effect, or another doubt; inactive means no such curve, though single readings can be large or run the other way
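Cells seeded at 1,000/well and cultured 4 h, then compounds added followed by HCVcc-Cre virus (~0.5 moi). After 44 h further culture, luciferase substrate was added, plates held 15 min at room temperature, and luminescence read for 15 sec.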
Vaccinia mCherry – inhibitors of vaccinia virus infection (mCherry reporter signal). 310,000 tested, 0.63% active. Vaccinia virus mCherry reporter infection, fluorescence. Potency, µM (top dose mostly 36.5 µM), for the others: top-dose activity change, negative = inhibition, hits mostly inhibitors. AID 720579; calls by dose curve; tested in A549 cells; further: nearly all actives have a fitted effect of over 35% in size
MARV entry inh – inhibitors of Marburg virus binding or cell entry. Marburg virus pseudotyped entry inhibition, cell reporter. AID 540276. 300,000 tested, 1.8% active. Potency, µM (titrated, usually from 37.8 µM), inactives show at the top dose activity change, negative = inhibition, usual class: inhibitors; calls by dose curve; tested in HEK293 cells
* marks the source's active call; other numbers are inactive results; i = inactive; ? = inconclusive; · = not tested or not shown; ! = not active in a repeat; [ ] = remark or other dose. On the % scale 0 is the no-effect control and ±100 the full control effect; potency means the concentration at half of the fitted maximal effect.

SMILES	VACV Venus inh	LASV entry inh	HCV inh	Vaccinia mCherry	MARV entry inh
Cc1ncc(CN2CCCC(C(=O)Nc3ccc(-c4cccc(F)c4)cc3)C2)n1C (stereo unspecified)	-23%	?	3.5µM*	?	?
COc1ccc2ccccc2c1CNCc1ccc(C)cc1	0%	-6%[46.1 µM]	?	-9%	10µM*
CC(C)c1ccc(OCc2ccc(C(=O)O)o2)cc1	6%	3.5µM*	21%	-14%	3.7µM*
Cc1ccc(/C=N/NC(=O)CSc2nc3ccccc3c(=O)n2-c2ccccc2)s1	-3%	2%	-4%	-10%	5%
O=C(N/N=C/c1ccccc1Cl)c1n[nH]c2c1CCCC2	·	?	5%	·	1.3µM*
CCCCCCc1ccc(N2C[C@H](Cc3ccccc3)[C@@H](CC(=O)NCc3ccc(OC)cc3)C2=O)cc1	?	·	2.8µM*	?	·
COc1ccccc1-c1sc2ccccc2c1-c1ccc(O)cc1	-21%	·	5.6µM*	i	·
COc1cccc(OC)c1CN1CCCC(C(=O)c2ccccc2SC)C1 (stereo unspecified)	-9%	?	?	-8%	6.3µM*
O=C(c1ccc(COc2ccccc2Br)o1)N1N=C(C(F)F)CC1(O)C(F)F (stereo unspecified)	?	-7%	-1%	-8%	7.1µM*
CCOC(=O)c1sc(NC(=O)c2ccc(S(=O)(=O)N(C)C)cc2)cc1C	·	-20%	11µM*	·	-36%
O=S(=O)(c1cc(F)ccc1F)N1CCN(c2ncnc3ccccc23)CC1	·	·	3.2µM*	·	·
CN(CCO)C[C@H](O)Cn1cnc2c1c(=O)n(C)c(=O)n2C (tested in a mixture with another compound)	·	·	·	·	-17%
Cc1ccc(S(=O)(=O)NCCSc2nnnn2-c2ccccc2)cc1	-14%	-17%[46.1 µM]	-22%	-14%	-14%[46.1 µM]
CCOC(=O)c1noc2ncnc(N3CCN(c4ccccc4OC)CC3)c12	-10%	6%[46.1 µM]	·	-14%	·
COc1cc(CNCc2cccs2)ccc1OCC(=O)NC(C)(C)C	-12%	-3%	?	-24%	9.2µM*
CC1CCC(C(C)C)C(OC(=O)Cn2c(COc3ccccc3)[n+](C)c3ccccc32)C1 (stereo unspecified)	?	?	13µM*	?	?
CN(C)c1ccc(C=c2c3ccccc3n3c2c2ccccc2[n+]3C)cc1	?	7.1µM*	8.9µM*	?	?
Oc1c(C(Nc2nc3ccccc3s2)c2ccco2)ccc2cccnc12 (stereo unspecified)	?	?	2.5µM*	2.8µM*	?
COc1cc(SC)ccc1C(=O)Nc1cccc(C)n1	-18%	8.9µM*	13µM*	i	10µM*
CCOc1cccc(CC(=O)N2CCc3c([nH]c4ccc(OC)cc34)C2c2ccc(F)cc2)c1OCC (stereo unspecified)	3%	?	·	7%	6%[46.1 µM]
Cc1ccc(C(NC(=O)C(C)C)c2cc([N+](=O)[O-])c3cccnc3c2O)cc1 (stereo unspecified)	?	-4%	13µM*	-30%	?
COc1ccc(-c2cn(-c3ccc(C)cc3)c(S(=O)(=O)CC(=O)Nc3ccc(F)cc3)n2)cc1	-18%	0%[46.1 µM]	·	-28%	?
Cc1ccc2nc(/N=C(\N)NC(=O)NC3CCCCC3)nc(C)c2c1	?	?	11µM*	?	5.6µM*
CCn1nc(-c2ccc(C)cc2)nc2c(=O)n(C)c(=O)nc1-2	3.2µM*	·	·	2.5µM*	·
CC1(C)S[C@@H]2[C@H](NC(=O)COc3ccccc3)C(=O)N2[C@@H]1C(=O)OCc1cccc2cccnc12	-15%	·	·	0%	·
SMILES	VACV Venus inh	LASV entry inh	HCV inh	Vaccinia mCherry	MARV entry inh
Cc1nnsc1C(=O)NCC1Cc2cccc(-c3ncccn3)c2O1 (stereo unspecified)	-2%	·	·	-9%	·
CCCCCCCCCCCCC[N+](C)(C)Cc1ccccc1	11µM*	·	·	11µM*	·
CCOc1ccc(NS(=O)(=O)c2ccc(NC(=O)C3CC3)cc2)cc1	-20%	0%	?	i	-2%
CCCCc1ccc(Nc2ncnc3nc[nH]c23)cc1	-29%	·	6%	10µM*	·
Cc1cc(/C=C/c2c(C)cnc3ccccc23)ccc1N(C)C	-20%	·	·	-21%	·
Cn1ncc(Cl)c1C(=O)N/N=C/c1cc2c(cc1[N+](=O)[O-])OCO2	·	1%	-7%	·	-25%
Cc1nc([N+](=O)[O-])c(SCC(N)=O)n1Cc1ccccc1	-13%	·	14%	i	·
CCOC(=O)COc1ccccc1/C=N/O	-3%	3%	-6%	-14%	15%
CN(CCc1ccccc1)C(=O)c1cccc(NC(=O)Cc2cccc(NC(=O)C3CCCN(S(=O)(=O)c4cccc([N+](=O)[O-])c4)C3)c2)c1 (stereo unspecified)	-19%	·	10µM*	?	·
C=CCN1C(=O)C(CC(=O)Nc2ccc(OCCC)cc2)N(CCCN2CCN(Cc3ccccc3)CC2)C1=S (stereo unspecified)	11µM*	?	10µM*	?	?
CCCCOc1ccc(CNC(=O)C2CCCN(c3nnc(-n4c(C)ccc4C)s3)C2)cc1 (stereo unspecified)	-9%	7%[46.1 µM]	·	-22%	-15%[46.1 µM]
COc1ccc(C(=O)Nc2ccccc2Cc2ccccc2)c(OC)c1	-30%	-20%	10µM*	?	5%
COc1cc2c(NC3CCN(C)CC3)nc(N3CCCN(C)CC3)nc2cc1OCCCCC(N)=O	-15%	·	·	-18%	·
O=C(c1cccc(S(=O)(=O)N2CCCCC2)c1)N1CCN(c2ccccc2)CC1	-9%	15%	-11%	-3%	-16%
COc1cc(C2C(=O)N(C3CCCCC3)CC(=O)N2CCC2=CCCCC2)ccc1OC(C)C (stereo unspecified)	-16%	17%[46.1 µM]	·	0%	·
Cc1nc(N2CCCC2)c2c(C(=O)Nc3cccc(C)c3C)c(C)oc2n1	-7%	17%[46.1 µM]	·	i	·
COc1ccc(C(=O)NCCCN2CCN(CCCNC(=O)c3ccc(OC)c(OC)c3)CC2)cc1OC	11%	-3%	4%	-8%	0%[46.1 µM]
O=C(c1cc2sccc2n1Cc1ccccc1)N1CCN(c2nc3ccccc3s2)CC1	?	?	4.5µM*	?	?
CCCCCCOc1ccc(CN2CCN(CCO)CC2)cc1	·	?	10µM*	·	?
CCc1nc2ccc(C(=O)NCCCN3CCN(c4ccccc4F)CC3)cc2nc1CC	-20%	?	4.5µM*	-3%	10µM*
Cc1ccc(NC(=O)c2cc(S(=O)(=O)NCCC3=CCCCC3)ccc2F)cc1F	?	?	4.5µM*	?	?
COc1ccc(C(C)=O)cc1CSc1nnc(-c2ccc(Cl)cc2)n1-c1ccccc1	-15%	?	7.9µM*	-24%	?
COc1cc(C(=O)N(CCc2ccccc2)C2=CC3CCC(C2)N3C)cc(OC)c1OC (stereo unspecified)	-11%	11%	-5%	i	-39%
Cc1cc(C(=O)COc2cccc(-n3cnnn3)c2)c(C)n1-c1ccccc1	·	?	1µM*	·	-8%
Cc1ccc(SCc2cc(=O)[nH]c(Nc3nc(C)c4cccc(C)c4n3)n2)cc1	-6%	-51%[14.3 µM]	·	-7%	9.2µM*
CCOc1ccc(CN2CCN(c3ncnc4scc(-c5ccccc5)c34)CC2)cc1	-11%	-18%	?	i	0%
CC(C)=CCCC(C)=CCON=C1C[C@@H](O)[C@@H](O)[C@@H]2[C@H]3C(=O)N(C[C@@H]4CCCO4)C(=O)[C@@H]3CC[C@@H]12	·	·	·	·	-5%[14.2 µM]
O=C(CSc1c2c(nc3cc(Cl)ccc13)CCCC2)NCc1ccco1	6%	-2%	11µM*	-15%	?
COC(=O)c1scc(-c2ccc(C)cc2)c1S(=O)(=O)Nc1ccc(OC(F)(F)F)cc1	-4%	3%[46.1 µM]	·	-15%	·
